# From PubChem BioAssay (EPA / NIEHS)
# Values joined by “and” are separate entries in the source; they are usually repeats but may differ in a detail not shown here. Equal entries are not always repeated. Records with an inconclusive call do not appear. Active and inactive are the calls of the source. Rule for the calls: active = hit-call score of the fitted dose curve at least 0.9, where 1 is the maximum; inconclusive = response in the unintended direction; inactive = score below 0.9.
# Experiment: CCTE_Simmons_CellTiterGLO_HEK293T: Viability Assessment in CCTE's Assays for Thyroperoxidase (TPO) Inhibition, Simmons Lab (AID 2283665);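 for AC50: cells exposed to compound for 24 h before readout; actives reduce ATP signal below DMSO vehicle meaning cytotoxicity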
# Experimental: CCTE_Simmons_CellTiterGLO_HEK293T is a cell-based, single-readout assay that uses HEK293T, a human kidney cell line, with measurements taken at 24 hours after chemical dosing in a 384-well plate.CCTE_Simmons_CellTiterGLO_HEK293T is the assay component measured from the CCTE_Simmons_CellTiterGLO_HEK293T assay. It is designed to make measurements of ATP content, a form of viability reporter, as detected with bioluminescence signals by Luciferase-coupled ATP quantitation technology. This is a secondary cytotoxicity assay to CCTE_Simmons_AUR_TPO to estimate a cellular tolerance limit.Data from the assay component CCTE_Simmons_CellTiterGLO_HEK293T was analyzed at the endpoint, CCTE_Simmons_CellTiterGLO_HEK293T, in the positive analysis fitting direction relative to DMSO as the negative control and baseline of activity. Using a type of viability reporter, measures of ATP content for loss-of-signal activity can be used to understand the viability. This assay was run in parallel with aeid 1508 as a means of indicating the range of chemical cytotoxicity or reactivity. To generalize the intended target to other relatable targets, this assay endpoint is annotated to the cell cycle intended target family, where the subfamily is cytotoxicity.
# Human HEK293T cells (GenHunter; Nashville, Tennessee) were seeded overnight in 384-well, solid white assay plates (Greiner, BioExpress) at a density of 10 000 cells per well in 65 ul Dulbecco's Modified Eagle Medium (Life Technologies; Carlsbad, California) supplemented with 1% fetal bovine serum (HyClone; Logan, Utah). Test compounds were administered using the HDRT as described earlier to achieve a 0.5% final DMSO concentration. Cells were then incubated at 37C for 24 hr in a humidified 5% CO2 incubator. Cell Titer Glo (Promega; Madison, WI) reagent (25 ul) was then added by the BioTek MicroFlo and microplates were incubated at room temperature in the dark for 20min. Plates were read on a plate reader (FLUOStar Optima) using an endpoint luminescence protocol (top read). Three biological replicates of technical singles were run for every chemical concentration tested. A titrated range of DCNQ served as a positive control on each plate of the cytotoxicity screening assay.Test chemicals were administered as a titrated series of 8 concentrations from 5 nM up to 87.5 uM [final] for 24 hours prior to single endpoint detection. Three biological replicates of technical singles were run for every chemical concentration tested. Dimethylsulfoxide [DMSO] was used as the vehicle control. Dichlone [DCNQ] was used as the positive control and was administered as a titrated series of 8 concentrations from 1 nM up to 100 uM [final].
Compound,AC50,outcome
CCOC(=O)c1ccc(N)cc1,21.1 µM (active),–
Oc1ccc2cc(SSc3ccc4cc(O)ccc4c3)ccc2c1,74.3 µM (active),–
CCOc1ccc(N=Nc2ccc(C=Cc3ccc(N=Nc4ccc(OCC)cc4)cc3S(=O)(=O)O)c(S(=O)(=O)O)c2)cc1,89.1 µM (active),–
CN(C)c1cccc(O)c1,–,inactive
O=C(O)CCCCCCCCC(=O)O,–,inactive
CCCCCC(C=O)=Cc1ccccc1,88.1 µM (active),–
O=C(Nc1ccc2c(O)c(N=Nc3ccc(N=Nc4ccc(S(=O)(=O)O)cc4)cc3)c(S(=O)(=O)O)cc2c1)c1ccccc1,14.4 µM (active),–
COc1ccccc1N=Nc1c(S(=O)(=O)O)cc2cc(S(=O)(=O)O)cc(NC(C)=O)c2c1O,12.2 µM (active),–
Cc1cc(S(=O)(=O)O)ccc1N=Nc1c(O)ccc2ccccc12,24 µM (active),–
CS(=O)(=O)OCCCCOS(C)(=O)=O,–,inactive
CCc1cc(Cc2cc(CC)cc(C(C)(C)C)c2O)c(O)c(C(C)(C)C)c1,11.1 µM (active),–
C=C1CC[C@H](O)C/C1=C/C=C1\CCC[C@]2(C)[C@@H]([C@H](C)/C=C/[C@H](C)C(C)C)CC[C@@H]12,78.7 µM (active),–
CCc1cc(C(C)(C)C)c(O)c(C(C)(C)C)c1,24.3 µM (active),–
CCCCCCCCc1ccc(S(=O)(=O)O)cc1,83.5 µM (active),–
O=C(O)c1ccc(O)cc1,–,inactive
CCCCCCCCC=CCCCCCCCC1=NCCN1CCO,14 µM (active) and 13.8 µM (active),–
[O-]n1ccccc1=S.[O-]n1ccccc1=S.[Zn+2],2.57 µM (active),–
CCCCCCCCCCCCCCN(CCO)CCO,21.4 µM (active),–
O=c1c(O)c(-c2ccc(O)cc2)oc2cc(O)cc(O)c12,–,inactive
Nc1ccc2cc(S(=O)(=O)O)cc(O)c2c1N=Nc1ccccc1C(F)(F)F,31.1 µM (active),–
Cc1ccc(S(=O)(=O)Oc2ccc(N=Nc3ccc(-c4ccc(N=Nc5c(O)ccc6cc(S(=O)(=O)O)cc(S(=O)(=O)O)c56)c(C)c4)cc3C)cc2)cc1,18.3 µM (active),–
COc1ccc(N=Nc2cc(C)c(N=Nc3ccc(S(=O)(=O)O)cc3)cc2OC)cc1,77.9 µM (active),–
CCCCC(CC)COC(=O)c1ccc(O)cc1 (stereo not drawn),24.7 µM (active),–
